# In PubChem BioAssay:
# Tests used:
# [1] = biological target: Tumor necrosis factor receptor superfamily member 10B (Homo sapiens) (UniProt O14763); experiment: viability loss of caspase-8 NB7 cells with TRAIL – with/without TRAIL, luminescence panel, confirmation (AID 651596); details: NB7 neuroblastoma + caspase-8, TRAIL sensitization, NB7 Caspase-8, with TRAIL, mean of runs, at 10 µM, stronger effect = higher value
# [2] = as above; details: NB7 neuroblastoma + caspase-8, without TRAIL, NB7 Caspase-8, without TRAIL, mean of runs, at 10 µM
# Tumor necrosis factor receptor superfamily member 10B (Homo sapiens), sequence (O14763 whole entry, looked up): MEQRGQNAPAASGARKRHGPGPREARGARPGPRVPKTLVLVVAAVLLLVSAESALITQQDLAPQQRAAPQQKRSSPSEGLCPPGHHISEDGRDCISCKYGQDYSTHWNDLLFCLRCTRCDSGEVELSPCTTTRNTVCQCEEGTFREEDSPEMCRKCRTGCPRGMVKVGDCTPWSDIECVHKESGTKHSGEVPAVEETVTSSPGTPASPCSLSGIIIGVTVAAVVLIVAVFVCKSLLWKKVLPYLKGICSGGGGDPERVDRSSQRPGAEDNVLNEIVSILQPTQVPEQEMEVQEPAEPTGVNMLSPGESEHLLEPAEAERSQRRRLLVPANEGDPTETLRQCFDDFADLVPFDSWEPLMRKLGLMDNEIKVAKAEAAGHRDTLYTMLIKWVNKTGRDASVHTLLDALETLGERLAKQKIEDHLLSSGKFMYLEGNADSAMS
Structure (SMILES),activity [1] [%],activity [2] [%]
O=C(Nc1cccc(-n2cnnn2)c1)c1ccc(C(F)(F)F)cc1,21.7,10.3
Cc1cc(NC(=O)CSc2nnc(-c3ccc4c(c3)OCCO4)o2)no1,52.1,58.8
Cc1nc(-c2ccc(NC(=O)c3cccs3)cc2)cs1,83.1,83.7
O=C(NN=Cc1ccc2c(c1)CCN2)c1cccs1,47.9,57.8
Cc1ccc2nc(-c3ccccn3)[nH]c2c1,81,83.9
Cn1c(/C=C/c2ccc([N+](=O)[O-])o2)nc2ccccc2c1=O,50.8,73.9
CCCCCCCN(C(=O)CCl)c1ccccc1C,99.6,98.1
COc1ccccc1N1CCN(Cc2ccc(O)c3ncccc23)CC1,30.2,76
COc1ccc(C(=O)NCc2cn3cccc(C)c3n2)cc1OC,4.08,3.77
c1ccc(-c2cc3cc4c(cc3cn2)OCO4)cc1,43.8,29
Cc1cc(NC(=O)c2ccc3c(c2)OCO3)no1,46.2,48.3
O=C(Nc1cccc(Oc2ccc(C(=O)O)c(C(=O)O)c2)c1)c1ccc(-c2ccccc2)cc1,60.4,56
CSc1ccc(NC(=O)Nc2cc(C)ccn2)cc1,52.8,35.7
O=S(=O)(c1ccc(Br)cc1)N1CCN(c2ccc3nnc(-c4ccccc4)n3n2)CC1,76.2,64.3
Cc1ccc(-c2cnc3cc(C)nn3c2)cc1,73.9,66.8
COc1ccc2oc(C(=O)Nc3nc4ccccc4[nH]3)c(C)c2c1,89.7,85.3
CCC(COC)Oc1cc(NCc2ccccc2)c2ncn(C(C)C)c2c1 (centres undefined),-8.03,-13.1
